# Compound activity (PubChem BioAssay)
# Only some compounds are listed: those with a hit (about 9% of all), similar ones and a draw of the others.
# ALOX12 inh: Primary qHTS assay for inhibitors of human arachidonate 12S-lipoxygenase (ALOX12): Round 2 | Polyunsaturated fatty acid lipoxygenase ALOX12 (Homo sapiens), P18054 | Potency, µM (doses to about 108 µM), for the others: top-dose activity change, negative = inhibition, hits mostly inhibitors | purified 12hLO, xylenol orange hydroperoxide absorbance | AID 1671190, 2021 | hit rate 1.1% among 580,000; further: on the % scale 0 is the no-effect control and ±100 the full control effect
#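 Purified human 12hLO at 150 nM in 25 mM Hepes, 0.01% Triton X-100, pH 7.0, preincubated 15 min at room temperature with compound. Reaction started with 40 uM arachidonic acid, 30 min at room temperature. Hydroperoxide measured by Fe-xylenol orange, 573/405 nm absorbance ratio.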
# JMJD2A Tudor: qHTS Assay for Inhibitors of JMJD2A-Tudor Domain; Potency, µM (doses to about 114 µM), inactives show at the highest dose activity change, negative = inhibition, usual class: inhibitors; Lysine-specific demethylase 4A (Homo sapiens), O75164; hit rate 4.4% among 390,000; AlphaScreen JMJD2A-Tudor / H3K4me3 peptide binding; AID 504339, 2011; further: on the % scale 0 is the no-effect control and ±100 the full control effect; nearly all actives have a fitted effect of over 50% in size
# BAZ2B inh: qHTS Assay for Inhibitors of BAZ2B; Bromodomain adjacent to zinc finger domain protein 2B (Homo sapiens), Q9UIF8; AlphaScreen BAZ2B-H3K14Ac peptide displacement; Potency, µM (doses to about 114 µM), for inactives: at the top dose activity change, negative = inhibition, most hits filed as inhibitors; hit rate 4.4% among 360,000; further: on the % scale 0 is the no-effect control and ±100 the full control effect; nearly all actives have a fitted effect of over 60% in size
#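 AlphaScreen displacement of biotin-H3(5-23)K14Ac peptide (50 nM final) from BAZ2B (50 nM final) in PBS pH 7.4, 0.01% Tween-20; complex preformed 30 min RT, then compounds (top 110 uM) 30 min RT, beads 20 min dark.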
# PLK1 PBD inh: qHTS for Inhibitors of PLK1-PDB (polo-like kinase 1 - polo-box domain): Primary Screen; Serine/threonine-protein kinase PLK1 (Homo sapiens), P53350; Plk1 PBD binding of FITC phosphopeptide, fluorescence polarization; Potency, µM, for the others: max response, negative = inhibition, actives largely listed as inhibitors; hit rate 2.8% among 360,000; AID 720504, 2013; further: series mostly up to about 57 µM; on the % scale 0 is the no-effect control and ±100 the full control effect; nearly all actives have a fitted effect of over 65% in size
# HP1b chromo inh: HTS for Inhibitors of HP1-beta Chromodomain Interactions with Methylated Histone Tails; Chromobox protein homolog 1 (Homo sapiens), P83916; AlphaScreen HP1-beta / biotin-H3K9me3 peptide binding; Potency, µM (highest dose often 114 µM), for the others: top-dose activity change, negative = inhibition, hits mostly inhibitors; hit rate 0.56% among 390,000; AID 540317, 2011; further: nearly all actives have a fitted effect of over 70% in size
# Target sequence (P83916 whole entry, looked up): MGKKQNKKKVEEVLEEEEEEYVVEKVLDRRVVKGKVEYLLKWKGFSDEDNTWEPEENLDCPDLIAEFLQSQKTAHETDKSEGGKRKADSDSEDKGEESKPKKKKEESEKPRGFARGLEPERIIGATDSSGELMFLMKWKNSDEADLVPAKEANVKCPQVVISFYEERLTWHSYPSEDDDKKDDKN
#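 Compound inhibition of the preformed complex between 50 nM HP1-beta and 50 nM biotinylated H3K9me3 peptide was read by AlphaScreen. Buffer was PBS pH 7.4 with 0.01% Tween-20. Incubations ran 30 min at room temperature, with 10 ug/mL donor/acceptor beads.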
# G9a inh: qHTS Assay for Inhibitors of Histone Lysine Methyltransferase G9a | Histone-lysine N-methyltransferase EHMT2 (Homo sapiens), Q96KQ7 | hit rate 8.8% among 350,000 | G9a H3K9 monomethylation, AlphaScreen, 2 h | AID 504332, 2011 | Potency, µM (top dose mostly 102 µM), for the others: at the top dose activity, negative = inhibition, most hits filed as inhibitors; further: on the % scale 0 is the no-effect control and ±100 the full control effect; nearly all actives have a fitted effect of over 75% in size
# Target sequence (Q96KQ7 913-1193 limits assumed): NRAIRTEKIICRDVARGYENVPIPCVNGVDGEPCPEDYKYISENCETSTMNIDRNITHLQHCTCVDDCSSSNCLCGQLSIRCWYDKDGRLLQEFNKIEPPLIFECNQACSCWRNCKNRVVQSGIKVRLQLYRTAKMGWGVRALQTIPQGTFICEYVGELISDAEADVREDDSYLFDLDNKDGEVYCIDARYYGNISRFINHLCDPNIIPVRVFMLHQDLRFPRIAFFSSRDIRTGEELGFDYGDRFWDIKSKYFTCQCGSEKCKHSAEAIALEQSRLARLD
#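 Enzyme 20 nM + cpd, 15 min RT; add b-H3K9 pep 500 nM / SAM 20 uM; 2 h RT; anti-H3K9me1 Ab 0.5 ug/mL + SA donor / anti-rabbit acceptor beads 20 ug/mL each, 10 min; AlphaScreen read.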
# * hit, by the source's call; ? = inconclusive; . = not tested or not shown; [ ] = another dose, or the depositor's remark. The call rests on the fitted dose curve; in most records, active means well fitted curve in the direction sought with a large enough effect; inconclusive means small, poorly fitted or top-dose-only effect, or another doubt; inactive means no such curve, though single readings can be large; an effect the other way counts as inactive or inconclusive. Potency means the concentration at half of the fitted maximal effect.
SMILES,ALOX12 inh,JMJD2A Tudor,BAZ2B inh,PLK1 PBD inh,HP1b chromo inh,G9a inh
CCOc1ccc2noc3c2c1C(=O)c1ccccc1-3,21.9%,2.9%,-11.4%,5.3%,67.3%,?
COc1cccc(CNC(=O)N2CCC(Oc3ncccc3C(=O)N(C)C)C2)c1 (stereo not given),2.1%,.,.,.,.,.
CN1CCN(CCCCOc2ccc(Br)cc2)CC1,?,20µM*,56.2µM*,3.1%,?,4.47µM*
Cc1ccc(C(=O)N2CCCN(S(C)(=O)=O)c3ccccc32)c(C)c1,31.2%,.,.,.,.,.
COc1cccc(CN2CCN(c3cccc(C(F)(F)F)c3)CC2)c1OC,?,2.24µM*,?,-5.3%,?,6.31µM*
O=C(CN1CCCC1)Nc1ccc(OC(F)(F)F)cc1,?,0.794µM*,?,0.0%,?,.
COc1ccc(-c2ccc(NC(=O)c3ccco3)cc2)nn1,-11.0%,-21.3%,9.1%,-12.4%,-7.9%,39.8µM*
COc1cc(N2CCOCC2)ccc1C=C(C#N)C#N,4.7%,-11.0%,-18.6%,-7.1%,28.4%,-3.1%
CCCCOc1cccc(C(=O)Nc2ccc(OC)c3ncccc23)c1,-26.2%,.,.,.,.,.
CC#C[C@]1(O)CC[C@H]2C3CCC4=CC(=O)CCC4=C3[C@@H](c3ccc(N(C)C)cc3)C[C@@]21C (stereo not given in full),.,.,.,.,.,2.82µM*
CN(Cc1nc2ccccc2n1C(F)F)S(=O)(=O)c1ccc(F)c(F)c1,-11.6%,.,.,.,.,.
COc1ccc(NC(=S)NC(C)Cc2cccs2)cc1 (stereo not given),?,-7.7%,?,2.4%,38.7%,-28.6%
COc1ccccc1NC(=O)Nc1ccnn1C1CCN(C(=O)CO)CC1,74.3%,.,.,.,.,.
O=C(CCS(=O)(=O)c1ccccc1)N(CCCN1CCOCC1)c1nc2c(F)cccc2s1,?,-11.0%,?,?,34.7%,14.1µM*
Cc1ccnc(SCC(=O)c2cccs2)n1,-7.4%,-8.3%,-4.4%,-19.2%,35.3%,35.5µM*
Cc1nc(Cc2nnc(SCC(=O)N3CCN(c4ccc(O)cc4)CC3)o2)cs1,-9.0%,?,-29.3%,1.6%,-13.5%,3.8%[12.7 µM]
Cc1ccc(C)c(OCCCC(=O)N2CCOCC2)c1,-17.5%,?,1.3%,?,3.7%,44.7µM*
C#CC[N+]1(CC#Cc2ccccc2)CCCCC1,-12.4%,-1.4%,-5.1%,-1.8%,48.3%,19.2%[59 µM]
CCN(C(=O)CSc1nnc(-c2ccc(F)cc2)c2ccccc12)C1CCS(=O)(=O)C1 (stereo not given),4.6%,-21.6%,-11.2%,-8.7%,14.6%,35.5µM*
COc1ccc(NC(=O)/C(C#N)=C\c2ccc(N3CCOCC3)o2)cc1,-28.0%,-18.1%,-35.3%,117.6%,0.2%,?
O=C(c1cccc(S(=O)(=O)N2CCc3ccccc32)c1)N1CCN(CCO)CC1,7.6%,-8.3%,.,-5.6%,19.9%[57 µM],.
O=C(CSc1nnc2scc(-c3ccccc3)n12)c1ccc2c(c1)OCCO2,436.4%,-2.1%,9.3%,-4.6%,22.7%,89.1µM*
O=c1/c(=C\c2ccc3c(c2)OCO3)sc2n1CCCN=2,?,-16.2%,1.0%,-6.2%,-0.4%,-9.1%
CC1CCC(NC(=O)Cn2c(=O)[nH]c3ccsc3c2=O)CC1 (stereo not given),-5.8%,-13.1%,6.3%,-1.9%,21.7%,13.5%[2.33 µM]
